# Measured values: PubChem BioAssay AID1347383 (Zoeller Lab, School of Medicine, Boston University, 2020)
# Active and inactive are the calls of the source.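 How the source made its calls: active means cell survival after UV exposure 2 SD above solvent-only control wells at 10 µM, confirmed on one or two repeats; inactive means the rest.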
# Assay: cell survival after pyrene fatty acid photosensitization – ZR-82 cells, Analyticon library, screen 2, phospholipid biosynthesis inhibitor project, primary screen (AID 1347383);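 further: survival reflects blocked phospholipid synthesis cutting uptake of the phototoxic fatty acid; compound and fatty acid exposure 3 h then viability read next day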
# Conditions: ZR-82 CHO cells, pyrene-fatty acid UV killing, CellTiter Blue; at 10 µM; peroxisome-deficient CHO-K1 variant; with DGAT-1, DGAT-2 and ACAT inhibitors
row,SMILES,outcome
1,CC1=C2C(=O)O[C@@H](c3ccoc3)[C@]2(C)CCC1=O,inactive
2,OC1C(c2ccccc2)CCC(O)(c2ccccc2)C1O (stereo not given),inactive
3,Nc1ncnc2c1ncn2[C@@H]1O[C@H](CO)C[C@H]1O,inactive
4,COc1ccc(C(O)C(C)OC2OC(CO)C(O)C(O)C2O)cc1 (stereo not given),inactive
5,CC1(C)CC(O)CC2(C)OC(=O)C=C12 (stereo not given),inactive
6,O=C(O)/C=C/c1ccc(O[C@@H]2O[C@H](CO)[C@@H](O)[C@H](O)[C@H]2O)cc1,inactive
7,COc1c(OC)c(OC)c2c(c1OC)c(=O)c1ccccc1n2C,inactive
8,CN1[C@@H]2CC[C@H]1CC(OC(=O)C(CO)c1ccccc1)C2 (stereo not given in full),inactive
9,COC1=C(C)C(=O)c2c(cc(O)c3c2OC(C)C3(C)CCC=C(C)C)C1=O (stereo not given),inactive
10,C=C1NC(=O)C2CCCN2C1=O (stereo not given),inactive
11,CCCCCC(O)CC(O)CC(=O)O (stereo not given),inactive
12,O=C1NC(Cc2c[nH]c3ccccc23)C(=O)NC1Cc1ccccc1 (stereo not given),inactive
13,CC1(O)CCC2C(C3C1CCC3(C)O)C2(C)C (stereo not given),inactive
14,COc1ccc(C2(O)c3ccccc3NC(=O)C2OC)cc1 (stereo not given),inactive
15,CC1(C)O[C@]23C[C@H]1C[C@H](OC(=O)c1ccoc1)[C@]2(C)[C@@H](OC(=O)c1ccoc1)CCC3(C)O (stereo not given in full),inactive
16,C[C@@H]1O[C@@H](Oc2c(-c3ccc(O)c(O)c3)oc3cc(O)cc(O)c3c2=O)[C@H](O)[C@H](O)[C@H]1O,inactive
17,CO[C@@H]1C(=O)CC[C@]2(O)CO[C@H](CC=C(C)C)[C@](C)(O)[C@@]12O,inactive
18,O=C(O)C(O)Cc1c[nH]c2ccccc12 (stereo not given),inactive
19,C=C(C=O)[C@]1(O)C[C@@]2(C)C(=CC1=O)C=C[C@H](OC(=O)/C=C/C=C/[C@H](C)CC)[C@@H]2C,inactive
20,CC(C)=CCCC(C)(O)C1CC[C@]2(C)C1CC[C@@H]1[C@@]3(C)CCC(=O)C(C)(C)[C@@H]3CC[C@]12C (stereo not given in full),inactive

row,SMILES,outcome
1,COc1cc(/C=C/CO)ccc1OC/C=C(\C)CCC=C(C)C,inactive
2,CC(=O)O[C@H]1C[C@@]2(C)[C@@H](CC[C@H]3[C@@]4(C)C=CC(=O)[C@@H](C)[C@@H]4[C@H](OC(C)=O)C(=O)[C@@]32C)/C1=C(\CCC=C(C)C)C(=O)O,inactive
3,CC(=O)OC1CC2C(C)(C)C(=O)C=CC2(C)C2CC(=O)C3=C(CCC3C3=CC(O)OC3=O)C12C (stereo not given),inactive
4,COc1cc(O)cc(O)c1C(=O)/C=C/c1ccc(O)cc1,inactive
5,C=CC#Cc1ccc(-c2cccs2)s1,inactive
6,C=C[C@H](/C=C\c1ccc(O)cc1)c1ccc(O)cc1,inactive
7,O=C(CCCCc1ccc(O)cc1)CCc1ccc(O)cc1,inactive
8,COc1ccc2c(c1OC)C(=O)N1CCc3cc4c(cc3C(=O)C21O)OCO4 (stereo not given),inactive
9,C/C1=C\C[C@]2(C)C(=O)C(O)=C([C@H](C)CO)[C@H]2C/C=C(\C)[C@@H](O)CC/C(C)=C/CC1,inactive
10,COc1cc(=O)oc(C(C)C(C)O)c1CO (stereo not given),inactive
11,C=C1C(=O)OC2C1C(O)CC1(C)C(O)CCC(C=O)C21 (stereo not given),inactive
12,C[C@@H]1O[C@@H](Oc2c(-c3ccc(O)cc3)oc3cc(O)cc(O)c3c2=O)[C@H](O)[C@H](O)[C@H]1O,inactive
13,CC1CC(=O)C2CC12C(C)(O)CO (stereo not given),inactive
14,CCOC(=O)C1C(=O)C(=O)Nc2ccccc21 (stereo not given),inactive
15,O=c1c(O)c(-c2ccc(O)cc2)oc2cc(O)cc(O)c12,inactive
16,C[C@]12CC(=O)C3C[C@@]1(O)OC(O2)[C@H]3COC(=O)c1ccccc1,inactive
17,CC(C)=CCc1c2c(c(O)c3c(=O)c(-c4ccc(O)c(O)c4)coc13)C=CC(C)(C)O2,inactive
18,CC1(C)C2CC[C@]3(C)C(C(=O)C=C4[C@H]5C[C@@](C)(C(=O)O)CC[C@]5(C)CC[C@]43C)[C@@]2(C)CC[C@@H]1O (stereo not given in full),inactive
19,CC1=CCC(C(C)C)c2cc(C)c(O)cc21 (stereo not given),inactive
20,O=C(O)CCc1c(O)ccoc1=O,inactive
